Test results as given in PubChem BioAssay (NCI).
Compounds without any hit were thinned out: in the full panel of roughly 79,000, 15% have a hit. A number with no mark means an inactive call. Activity calls are given as the source filed them. Rule as the data show it: active = growth inhibition above about 70%; inactive = the rest.

Test: NCI Yeast Anticancer Drug Screen. Data for the rad18 strain (AID 177)
Conditions: S. cerevisiae rad18 mutant growth inhibition, stronger effect = higher value
Procedure: Growth inhibition of yeast strains with defined genetic alterations is measured as a screen for potential anti-cancer activity. Selected strains with alterations in DNA damage repair or cell cycle control were exposed to compounds and growth inhibition was measured relative to vehicle treated controls. The strain used in this assay is rad18

SMILES | growth inhibition (at 1.2 µM) | growth inhibition (at 3.7 µM) | growth inhibition (at 11.0 µM) | growth inhibition (at 33.0 µM) | growth inhibition (at 100.0 µM)
CC1(C2CC2)C(C#N)(C#N)C1(C#N)C#N | 4% | 9% | 22% | 53% | 87% (active)
COc1ccc(C(OCC2OC(n3cnc4c(=O)n(Cc5ccccc5[N+](=O)[O-])nnc43)C(O)C2O)(c2ccccc2)c2ccc(OC)cc2)cc1 (stereo not given) | 28% | 27% | 33% | 37% | 32%
CCCCN(CCC#N)c1ccc(/C=C/c2ccnc3ccccc23)cc1 | -3% | -3% | 1% | 32% | 77% (active)
Cn1c(-c2ccc(/C=N\N3CCN(/N=C/c4ccc(-c5c[n+]6ccsc6n5C)cc4)CC3)cc2)c[n+]2ccsc12 | 19% | 34% | 24% | 62% | 89% (active)
O=C(Nc1ccc(Cl)cc1)c1cc2cc(N=Nc3ccccc3Cl)ccc2oc1=O | 4% | 24% | 68% | 92% (active) | 91% (active)
NNc1ccccc1-c1nc2ccccc2[nH]1 | 0% | -2% | 0% | 0% | 48%
C=CC(C)(C)N1C(=O)C(C(C)=O)=C(O)C1Cc1c[nH]c2ccccc12 (stereo not given) | 0% | -3% | -1% | 9% | 66%
CCOc1ccc(N)c(S)c1 | 1% | 0% | 9% | 85% (active) | 95% (active)
